This note sets out measurements from PubChem BioAssay AID1578 (Sanford-Burnham Center for Chemical Genomics, 2009).

The whole screen tested about 290,000 compounds, of which about 3,000 (1%) were called active. This excerpt belongs to a sample that is enriched for actives. Values without a mark were called inactive. Cut-off read from the data, not from the text of the source: active = inhibition mostly above about 36% (no sharp cut-off); inactive = mostly below about 34%.

A short description of this assay: NOD1 signaling inhibitors, primary screen, cell-based, luminescence, uHTS (AID 1578).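 Note: HEK-293T reporter cells stimulated with the NOD1 agonist gamma-tri-DAP.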 The conditions noted are these: NOD1-driven NF-kB luciferase reporter cells, at 4 µM, hits give high values. (In general: In a reporter assay the amount or activity of a reporter protein is the signal.)
The inhibition is the drop in the measured response relative to a control, in per cent. With `Cc1c(Cl)cccc1NC(=O)Nc1ccccc1C(N)=O`, the inhibition is -30%.
For `CC(=O)c1c(O)c2ccccc2n(C(C)C)c1=O` the value was 12%.
Regarding `CCc1ccccc1NC(=O)CCC(=O)N1CCSc2ccccc21`, the inhibition was -3%.
`c1ccc(NC2=NCCN2CC2CCCC2)cc1`: the inhibition is -17.2%.
The value for `CCOC(=O)c1c(Nc2ccccc2)sc(/C=C2\C=Nc3ccccc32)c1O` was -68%; that for `O=C(NC1CCCCC1)N1CCCC(CNS(=O)(=O)Cc2ccccc2)C1` (stereo not given) was -23.7%; that for `O=C(Nc1cccnc1Oc1ccc(Cl)cc1)c1cccc2ccccc12` was -9.2%.
For `O=S(=O)(/N=C(/Nc1ccccn1)c1ccccc1)c1ccccc1` the value was 5.7%.
For `N#CCSc1n[nH]c2nc3c(c(=O)n12)C1(CCCCC1)Cc1ccccc1-3` the value was 48% (active).
With `Cc1cc2oc(=O)cc(C)c2cc1NC(=O)CCC(=O)O`, the inhibition is -10.8%.
For `CCOC(=O)C(=O)N1CCN(c2nc(-c3ccc(Cl)cc3)cs2)CC1` the value was -19.1%; for `COc1cccc(CN2CCCC(C(=O)c3ccc4c(c3)OCO4)C2)c1O` (stereo not given), -27.5%; for `Cc1nnc2sc(SCC(=O)Nc3nccs3)nn2c1=O`, -2.3%.
The value for `Cc1cc(N2CCC(C(N)=O)CC2)nc(-c2ccccc2)n1` was 2%; that for `Nn1cc(-c2ccccc2)nc1SCC(=O)Nc1cccc(S(N)(=O)=O)c1` was 3.3%; that for `COCCNC(=S)Nc1ccccc1Cc1ccccc1` was 45.2% (active).
The value for `CCOC(=O)C1CCCN(C(=O)CCn2nnnc2CN2CCOCC2)C1` (stereo not given) was -14.8%.
On to `O=c1cc(NS(=O)(=O)c2ccccc2)nc(SCc2c(Cl)cccc2Cl)[nH]1`, for which the inhibition was 102% (active).
In the case of `CSC1=N/C(=C\c2ccccc2Cl)C(=O)N1N(C)C`, the inhibition was 0.8%.
For `CNC(=O)c1ccc(-c2ccccc2)s1` the value was -12.7%; for `O=C(CSc1nnc(CNC(=O)c2cccs2)o1)Nc1ccc(Br)cc1`, -31.8%; for `CC(=O)c1ccc(NC(=O)c2cnn3ccccc23)cc1`, 63.1% (active).
As for `CCc1ccc(N2CC(C(=O)Nc3nc4ccc(S(C)(=O)=O)cc4s3)CC2=O)cc1` (stereo not given), the inhibition was 0.5%.
As for `O=C(CN1CCSc2ccccc21)NCCCc1ccccc1`, the inhibition was -29.8%.
For the compound `CCN1CCN(C(c2cccs2)C(C)NC(=O)c2ccco2)CC1` (stereo not given), the inhibition is 5.5%.
The value for `FC(F)(F)c1cccc(Cn2cnc(NC(=S)NCCc3ccccc3)n2)c1` was -22.4%.
With `COc1ccc(C(=O)Nn2c(SCC(=O)NCc3ccccc3)nc3ccccc3c2=O)cc1`, the inhibition is 18.4%.
For `CN(C)c1c(F)cc(C(=O)NC(=O)NCc2cccnc2)cc1F` the value was -15%.
In the case of `COc1ccc(NC(=O)CCC(=O)Nc2nnc(CC(C)C)s2)cc1Cl`, the inhibition is -5.8%.
For `COc1ccccc1CNC(=O)C1CCN(C(=O)c2sccc2-n2cccc2)CC1`, the inhibition is -18.4%.
Consider `Cc1ccc(-c2noc(CCCC(=O)NCC3CCCO3)n2)cc1` (stereo not given), for which the inhibition was 8.8%.
The value for `O=Cc1ccc(OC(=O)CCCCC(=O)Oc2ccc(C=O)cc2)cc1` was 4.4%; that for `COc1ccc(-n2cc(CNC3CCC(O)CC3)c(-c3cccc(F)c3)n2)cc1` (stereo not given) was 51.1% (active).
For `CC1CCCN(c2ccc3nc4ccccc4c(=O)n3n2)C1` (stereo not given) the value was 28.3%; for `O=S(=O)(CCSc1nc2ccccc2s1)c1nc2ccccc2s1`, 99% (active); for `O=C(Nc1ccccn1)c1ccc2ccccc2c1O`, -61.1%.
For `Nc1ccccc1Nc1cc(-c2ccccc2)nn1-c1ccccc1` the value was -20.6%; for `COc1ccc(N)c2c1C(=O)c1ccccc1C2=O`, -34.4%; for `N#Cc1ccccc1NC(=O)COC(=O)c1ccc(F)cc1F`, 2.3%.
Regarding `O=c1c2sc3nc(N4CCOCC4)c4c(c3c2ncn1CCc1ccccc1)CCCC4`, the inhibition is 45.8%.
The value for `CCSc1nnc(NC(=O)c2cc(C)on2)s1` was -22.4%; that for `Cc1ccc(OCC(O)CN2C(=O)NC(C)(C)C2=O)c(C)c1` (stereo not given) was -16.8%.
On to `COc1ccc(C(=O)NCCN2C(=O)S/C(=C\c3cccnc3)C2=O)cc1[N+](=O)[O-]`, for which the inhibition was 1.6%.
For `CCC(C(=O)N1CCN(c2ncccn2)CC1)c1ccccc1` (stereo not given) the value was 4.2%.
For `CCOC(=O)c1cc2c(nc1N)CCCC2` the value was 1.3%; for `Nc1ccccc1C#CCCCCO`, -18.4%.
The value for `CN(NS(=O)(=O)c1ccc(Br)cc1)c1nc(C(F)(F)F)nc2ccccc12` was 31.4% (active); that for `CC(C)(C)n1nnnc1C(c1ccc(C(F)(F)F)cc1)N(Cc1ccc(F)cc1)Cc1ccco1` (stereo not given) was -13.2%.
As to `O=[N+]([O-])c1ccc(-c2ccc(/C=N/Nc3nc(N4CCCC4)nc(N4CCCC4)n3)o2)cc1`, the inhibition is -26.6%.
For `Cc1ccc(-n2[nH]c(C)c(/C=N/NC(=O)c3cccc([N+](=O)[O-])c3)c2=O)cc1C` the value was 92.8% (active).
The value for `ClC(/C=N/n1cnnc1)=C/c1ccccc1` was 1.7%.
As to `COCCn1c(C)cc(C2=NNC(=Nc3ccc(Cl)cc3Cl)SC2)c1C`, the inhibition is 13.9%.
For `COC(=O)c1c(C)noc1-c1ccc(Cl)cc1` the value was -8.4%; for `O=C(N/C(=C/c1ccc(Br)cc1)C(=O)N1CCOCC1)c1ccco1`, -24.4%.
The value for `CC12C(=O)N(c3ccccn3)C(=O)C1C1C=CC2C1` (stereo not given) was 15.9%.
For `O=C(COC(=O)c1cncc(Br)c1)NCCC1=CCCCC1` the value was -8.5%; for `Cc1cccc(COCC(CC(C)C)N2CCN(C(=O)c3ccc(C(C)(C)C)cc3)CCC2=O)c1` (stereo not given), 77% (active); for `Cc1c(NC(=O)CC(=O)Nc2c(C)n(C)n(-c3ccccc3)c2=O)c(=O)n(-c2ccccc2)n1C`, 14.4%.
Take `C(=N\Nc1nc2ccccc2[nH]1)/c1ccccn1`: the inhibition was 59.4% (active).
For `O=C1CC(c2ccccc2F)c2cc3c(cc2N1)CCC3` (stereo not given), the inhibition is 8.6%.
The value for `COc1cccc(OC)c1-c1nn(-c2ncc(C(F)(F)F)cc2Cl)c(=O)o1` was -7.3%.
The value for `O=C(Nc1ccccc1Br)c1ccccc1-c1ccccc1` was -10.7%; that for `COc1ccc(OCc2cc(C(=O)N3CCCCCCC3)no2)c(Cl)c1` was -23.7%; that for `C/C(=N\Nc1ccc(S(=O)(=O)Nc2ccccc2)cc1[N+](=O)[O-])c1ccncc1` was 34.7%.
For `CCCNS(=O)(=O)c1ccc(CCC(=O)Nc2cc(Cl)ccc2Oc2ccccc2)cc1` the value was 79.1% (active).
Regarding `O=[N+]([O-])c1ccc(N=Nc2ncc[nH]2)cc1`, the inhibition was 74.2% (active).
With `CCc1ccccc1NC(=O)Nc1cccn(Cc2ccccc2F)c1=O`, the inhibition was -23.3%.
For `COC(=O)c1ccc(COc2ccc(/C=C/C(=O)c3ccc(OC)c(CSCC(=O)O)c3)cc2OC)cc1` the value was 49.5% (active).
The value for `c1ccc(-c2nnsc2Sc2ccccn2)cc1` was -52.7%.
The value for `COc1ccc2[nH]c(=O)c(CN(Cc3cccnc3)C(=S)NCC3CCCO3)cc2c1` (stereo not given) was -30.3%.
In the case of `Cc1noc2ncnc(N3CCCC3)c12`, the inhibition was -13.8%.
The value for `CCOc1ccc(NC(=O)c2cc(=O)[nH]c3ccccc23)cc1` was -21.6%; that for `Cc1ccc(S(=O)(=O)NC2CC2)s1` was 45.4% (active); that for `COc1ccc(C(=O)CN2C(=O)c3ccccc3C2=O)cc1` was -9.8%.
The value for `O=C(Nc1ccc(Cl)cc1)Nc1cccc(C(=O)O)c1` was 67.9% (active); that for `COc1ccc(Cl)cc1NC(=S)NCCc1c[nH]c2ccccc12` was -12.7%; that for `O=C(Cc1ccc(F)cc1)NCCc1cnc[nH]1` was -7.3%.
The value for `Cc1ccc(-c2noc(CCC(=O)NCc3ccco3)n2)cc1` was -0.8%; that for `CCc1c(O)nc(SCC(=O)Nc2ccccc2C)n(-c2ccc(C)cc2)c1=O` was -22.6%.
Consider `O=Cc1c(NCCN2CCOCC2)c2ccccc2[nH]c1=O`, for which the inhibition was 59.2% (active).
For `CC(=O)c1ccccc1C(=O)NCc1cccnc1`, the inhibition was -9.2%.
For `O=C(CCC(=O)N(c1cccc(F)c1)C(C(=O)NC1CCCC1)c1ccncc1)Nc1cccnc1` (stereo not given) the value was -42.2%.
The value for `CC(C)(C)n1cnc2cc(NS(=O)(=O)c3ccc(Br)cc3)ccc21` was 7.7%; that for `COC(=O)c1cn(NC(=O)c2cc([N+](=O)[O-])ccc2F)c(=O)c2ccccc12` was 78% (active).
For `CCOc1cccc(=O)c2c(C)n(-c3ccc(C(=O)O)cc3)c(C)c12` the value was -22.7%; for `O=C1NC(=S)S/C1=C\C=C\c1ccc([N+](=O)[O-])o1`, 39.6% (active); for `O=C(NC(=S)Nc1ccccn1)c1ccccc1`, -7.6%.
Take `CCOC(=O)/C(C#N)=C\c1cccnc1`: the inhibition was -19.2%.
On to `CCCN(CCC)c1ccc(/C=C/c2ccc3cc(OCC)ccc3n2)cc1`, for which the inhibition was -1.6%.
In the case of `COc1ccc(-c2cc3nc(C)cc(N)n3n2)cc1`, the inhibition is -3.5%.
